Source: PubChem (several laboratories)
MCL1 BIM primary = inhibitors of MCL1 binding to BIM-BH3, primary screen, biochemical, fluorescence polarization; GST-MCL1 / FITC-Bim-BH3 fluorescence polarization; inhibition, % at 10.9 µM; actives 0.68% (n = 320,000); AID 2057, 2009;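 active = inhibition above the mean inhibition of all tested compounds plus 3 SD, set per campaign, cut at about 40% in these data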;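 note: higher means more loss of mP so more displacement of Bim peptide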
Bcl-xL primary = inhibitors of human Bcl-xL, primary screen, biochemical, fluorescence polarization, HTS | GST-Bcl-xL / FITC-Bim BH3 peptide fluorescence polarization | inhibition, % at 10.9 µM | actives 0.7% (n = 320,000) | AID 2129, 2009;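 active = inhibition above the mean of all tested compounds plus 3 SD, cutoff set per campaign, cut at about 30% in these data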;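 note: inhibitors lower millipolarization by displacing the labeled peptide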
Target sequence (Q07817 whole entry, looked up): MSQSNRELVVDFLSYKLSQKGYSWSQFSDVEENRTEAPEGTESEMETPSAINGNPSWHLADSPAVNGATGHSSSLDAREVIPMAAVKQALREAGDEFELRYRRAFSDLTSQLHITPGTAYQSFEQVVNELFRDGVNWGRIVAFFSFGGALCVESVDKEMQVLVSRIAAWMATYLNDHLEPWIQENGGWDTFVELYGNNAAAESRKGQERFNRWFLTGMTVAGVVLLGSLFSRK
GLD-1 TGE inh = GLD-1/TGE RNA complex disruptors, primary screen, biochemical, fluorescence polarization; Female germline-specific tumor suppressor gld-1 (Caenorhabditis elegans), Q17339; purified GLD-1 + fluorescein TGE RNA; inhibition, % at 5.96 µM; actives 0.44% (n = 320,000);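 active = percent inhibition above a per-plate cutoff, the plate mean of test compounds plus 3 SD, cut at about 30% in these data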
MEX-5 binding = MEX-5 zinc finger RNA-binding disruptors – biochemical, C. elegans, fluorescence polarization, MLPCN library, primary screen | actives 0.38% (n = 300,000) | AID 1832, 2009 | Zinc finger protein mex-5 (Caenorhabditis elegans), Q9XUB2 | MEX-5/FITC-TCR2 RNA binding; active compounds read low | activity score (negative = inhibition of binding), % at 10 µM;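 active = inhibition past about -25% in most replicates, and total fluorescence under double the plate's negative control median, limit read from the data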
E coli Lon inh = inhibitors of E. coli Lon protease, primary screen, biochemical, fluorescence polarization; P0A9M0; purified E. coli Lon protease; inhibition, % at 7.94 µM; actives 0.42% (n = 360,000); in the data active = inhibition above about 13%, passing the limit was not always enough
E coli Lon conf = E. coli Lon protease inhibitor retest, confirmation, biochemical, fluorescence polarization | actives 31% (n = 1,400) | purified E. coli Lon | AID 602230, 2012 | shares compounds with E coli Lon inh | inhibition, % at 7.94 µM; in the data active = inhibition above about 16%
Hits are given with their value; 0 = inactive; - = no result given; + = active, no number. Hits are enriched below; roughly 1.4% of the tested compounds scored in any of these assays.

SMILES	MCL1 BIM primary	Bcl-xL primary	GLD-1 TGE inh	MEX-5 binding	E coli Lon inh	E coli Lon conf
CCCCn1c(SCC(=O)Nc2cc(C)on2)nnc1-c1ccco1	0	0	0	0	14	0
CCN(CC(=O)NCc1cccs1)C(=O)c1ccc(S(=O)(=O)Nc2cccc(C)c2C)cc1	0	0	0	0	+	0
Cc1cc2cc(CNC(=S)Nc3ccc(OC(F)(F)F)cc3)ccc2n1C	0	0	0	0	19	19
Cc1cccc(C)c1NC(=O)COC(=O)c1c2c(nc3ccccc13)/C(=C\c1ccc3c(c1)OCO3)CCC2	+	194	182	-	+	74
CC(=O)Nc1ccc(S(=O)(=O)NCc2ccc3[nH]c(C)cc3c2)cc1	0	0	0	0	19	0
Nc1[nH]c(=O)[nH]c(=O)c1N=Cc1ccccc1	-	-	-	-	90	53
CC(Nc1cccc2ccccc12)C(=O)N/N=C/c1ccc([N+](=O)[O-])cc1 (stereo unspecified)	0	0	0	0	0	-
COC(=O)C1=C(O)/C(=C\c2cc(C)n(-c3ccccc3F)c2C)N=C1C	0	0	0	0	0	-
CC(=O)N=c1c(C#N)cc2c(=O)n3ccccc3nc2n1CCCOC(C)C	0	0	0	0	0	-
Cc1cc2cc(CNC(=O)c3cccc([N+](=O)[O-])c3)ccc2[nH]1	0	0	0	0	24	0
Cc1ccc(-n2c(O)c(C=Nc3ccc4c(c3)OCO4)c3ccccc3c2=O)cc1C	0	0	0	0	0	-
CCN(CC)c1ccc(/C=C(\C#N)C(=O)NCc2ccccc2)cc1	0	0	0	0	0	-
CCCOC(=O)C1C2C=CC(C2)C1C(=O)OCC(=O)c1ccccc1 (stereo unspecified)	0	0	0	0	25	87
O=c1[nH]c(NCCO)c(N=Cc2ccccc2)c(=O)[nH]1	0	0	0	0	0	-
O=C(CS(=O)(=O)c1cn(Cc2ccc(Cl)cc2)c2ccccc12)N1CCCCC1	0	30	0	0	17	0
CCOc1ccc(C(C(=O)NC2CCCCC2)N(C(=O)c2csnn2)C2CC2)cc1 (stereo unspecified)	0	0	0	0	24	0
CCN(CC)S(=O)(=O)c1ccc(C(=O)NCc2cccs2)cc1	0	0	0	0	19	0
O=C(Nc1ccccc1)c1ccc(-c2ccc([N+](=O)[O-])cc2)o1	0	0	0	0	29.9	0
CN(C)c1nc(N)nc(CSc2nnnn2-c2ccc(Cl)cc2)n1	-	-	-	-	0	-
Cc1cc2nc(-c3ccccc3Br)n(/C=C(\c3ccccc3)n3c(=O)[nH]c4ccccc43)c2cc1C	-	-	-	-	0	-
CCN(CC)S(=O)(=O)c1ccc(N2CCCC2)c(NC(=O)CN2C(=O)NC3(CCCC3)C2=O)c1	0	0	0	0	22	0
O=[N+]([O-])c1ccc(Nc2ccccc2O)c2nonc12	-	-	-	-36	30	29
NS(=O)(=O)c1ccc(N/N=C/c2ccc(O)cc2O)c([N+](=O)[O-])c1	0	0	0	0	0	-
CCOC(=O)C1=C(C)N=c2sc(=Cc3ccc(OCC(=O)O)cc3)c(=O)n2C1c1ccc(SC)cc1 (stereo unspecified)	-	-	-	-	0	-
Cn1c2nc(=O)n(-c3ccccc3)c(=O)c-2nc2c1CCCC2	-	-	-	-	123	77
SMILES	MCL1 BIM primary	Bcl-xL primary	GLD-1 TGE inh	MEX-5 binding	E coli Lon inh	E coli Lon conf
CC1(C(=O)NC2CCCC2)CCC(=O)N1C1CCN(Cc2ccccc2)CC1 (stereo unspecified)	-	-	-	-	0	-
Cc1cccc(/C=N/NC(=O)C(C)Nc2cccc3ccccc23)n1 (stereo unspecified)	0	0	0	0	61.5	104.7
O=C(CN1C(=O)NC2(CCCCC2)C1=O)N1CCN(S(=O)(=O)c2ccc(Cl)s2)CC1	0	0	0	-	19	0
CCOc1cc(C2C(C#N)=C(N)OC(C)=C2C(C)=O)cc(Br)c1O (stereo unspecified)	138	115	88	-69	24	0
O=C1C=C(N2CCOCC2)c2cccc3cccc1c23	-	-	-	-	183	0
Cc1ccccc1[C@]1(C)ON(c2ccccc2C(F)(F)F)C1=O	0	0	0	-	-	-
